Assay outcomes: PubChem, Broad Institute
C diff growth = blocks growth of Clostridium difficile; Clostridium difficile clinical isolate growth, OD600, 24 h; hits give low values; growth activity, negative = inhibition, % at 16 µg/mL (by protocol); 86,000 tested, 0.25% active; AID 1259249;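 active = mean growth activity at or below -80% and every replicate also at or below -80%; inconclusive = mean at or below -80% but some replicate above -80%; inactive = mean growth activity above -80%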
T cruzi growth-1 = inhibitors of T. cruzi proliferation. T. cruzi beta-gal in NIH3T3, GalScreen luminescence, 90 h. inhibition, % at 8.34 µM. 77,000 tested, 5.9% active. AID 624255;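 active = mean inhibition above about 93%, with at least 55% of replicates each passing it, limit read from the data, passing the limit was not always enough; inconclusive = only one of those two conditions holds; inactive = neither condition holds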
T cruzi growth-2 = inhibitors of T. cruzi proliferation. shares compounds with T cruzi growth-1. T. cruzi beta-gal in NIH3T3, GalScreen luminescence, 90 h. inhibition, % at 8.35 µM. 5,600 tested, 72% active. AID 651739;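 active = mean replicate inhibition above about 95% and at least 55% of replicates individually reaching it, limit read from the data; inconclusive = only one of the two criteria is met; inactive = neither criterion is met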
T cruzi growth-3 = Trypanosoma cruzi proliferation inhibition; shares compounds with T cruzi growth-1; T. cruzi beta-gal in NIH3T3, GalScreen luminescence, 90 h; 5,600 tested, 21% active; inhibition, % at 2.09 µM;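 active = mean inhibition above about 95%, with at least 55% of replicates also reaching it, limit read from the data; inconclusive = meets just one of the two conditions; inactive = meets neither condition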
3T3 cytotox = cytotoxicity in mouse NIH/3T3 fibroblasts; shares compounds with T cruzi growth-1; cytotoxicity (signal decrease), % at 8.35 µM; AID 651742; NIH/3T3 viability, CellTiter-Glo ATP luminescence, 90 h; 5,600 tested, 14% active;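 active = mean signal decrease across replicates above about 35% based on untreated-well scatter, with enough replicates individually passing, limit read from the data; inconclusive = no rule stated though some were filed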
NIH3T3 tox 2 = kills mouse NIH/3T3 fibroblasts. shares compounds with T cruzi growth-1. NIH/3T3 viability, CellTiter-Glo ATP luminescence, 90 h. inhibition, % at 24.9 µM. 5,600 tested, 56% active;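 active = mean loss of cell viability signal at or above a set limit, and enough replicates individually reaching it; inconclusive = meets only the mean limit or only the replicate share; inactive = meets neither condition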
Large screens that a line does not name were inactive (follow-up assays come after a bar, where shown). Many of the other results were omitted from the sample, so hits are more common in it than they were.

CCC(=O)N(C)C[C@@H]1Oc2cc(-c3ccc(OC)cc3)ccc2S(=O)(=O)N([C@H](C)CO)C[C@H]1C	none (no result: T cruzi growth-1)
C[C@H](CO)N1C[C@H](C)[C@H](CN(C)S(=O)(=O)c2cccc(F)c2)Oc2ncc(-c3cc4ccccc4o3)cc2C1=O	none (no result: T cruzi growth-1)
CCCC#Cc1ccc2c(c1)O[C@@H](CN(C)C(=O)C1CCC1)[C@H](C)CN([C@H](C)CO)S2(=O)=O	none
Cc1noc(C)c1NC(=O)Nc1ccc2c(c1)C(=O)N([C@H](C)CO)C[C@@H](C)[C@@H](CN(C)Cc1ccc(Oc3ccccc3)cc1)O2	none
O=C(C[C@@H]1CC[C@H]2[C@@H](COC[C@H](O)CN2C(=O)Nc2ccc(Cl)c(Cl)c2)O1)NCc1ccncc1	T cruzi growth-1 128 | T cruzi growth-2 98 | T cruzi growth-3 inactive | 3T3 cytotox inactive | NIH3T3 tox 2 39
COc1ccc(NC(=O)Nc2ccc3c(c2)CC(=O)N([C@H](C)CO)C[C@H](C)[C@H](CN(C)Cc2ccccc2)O3)cc1	none
Cc1ccc(S(=O)(=O)N(C)C[C@@H]2Oc3ncc(C#CCC(C)C)cc3C(=O)N([C@H](C)CO)C[C@@H]2C)cc1	T cruzi growth-1 105 | T cruzi growth-2 105 | T cruzi growth-3 inactive | 3T3 cytotox inactive | NIH3T3 tox 2 64
COc1ccccc1C#Cc1ccc([C@@H]2[C@H]3CN(C(=O)C4CCCC4)CCCCN3[C@H]2CO)cc1	T cruzi growth-1 95 | T cruzi growth-2 inactive | T cruzi growth-3 97 | 3T3 cytotox 86 | NIH3T3 tox 2 104
C[C@H](CO)N1C[C@H](C)[C@@H](CN(C)Cc2ccccc2)Oc2cc(C#CCN(C)C)ccc2S1(=O)=O	none
CC(C)NC(=O)N1CCCCN2[C@H](CO)[C@H](c3ccc(C#Cc4ccccc4)cc3)[C@@H]2C1	T cruzi growth-1 115 | T cruzi growth-2 109 | T cruzi growth-3 inactive | 3T3 cytotox 42 | NIH3T3 tox 2 62
C[C@H]1CCCCO[C@@H](CN(C)Cc2ccccc2)[C@@H](C)CN([C@@H](C)CO)C(=O)c2cc(N(C)C)ccc2O1	none
Cc1ccc(S(=O)(=O)N(C)C[C@H]2Oc3cc(C4=CCCC4)ccc3S(=O)(=O)N([C@@H](C)CO)C[C@@H]2C)cc1	none (no result: T cruzi growth-1)
CO[C@H]1CN(C)C(=O)c2ccc(NC(=O)c3ccccc3F)cc2OC[C@@H](C)N(C)C[C@H]1C	none
C[C@@H]1CN([C@@H](C)CO)C(=O)c2cc(C#Cc3ccccn3)cnc2O[C@H]1CN(C)Cc1cccnc1	none
C[C@@H]1CN([C@H](C)CO)C(=O)c2cc(C#CCN(C)C)cnc2O[C@H]1CN(C)C(=O)c1cccnc1	none
COc1ccc(S(=O)(=O)Nc2cccc3c2O[C@@H](CN(C)Cc2ccc(C(=O)O)cc2)[C@H](C)CN([C@@H](C)CO)C3=O)cc1	T cruzi growth-1 105 | T cruzi growth-2 inactive | T cruzi growth-3 inactive | 3T3 cytotox inactive | NIH3T3 tox 2 inactive
C[C@H](CO)N1C[C@H](C)[C@@H](CN(C)Cc2ccc3c(c2)OCO3)Oc2ccc(NC(=O)Nc3cccc4ccccc34)cc2CC1=O	T cruzi growth-1 109 | T cruzi growth-2 101 | T cruzi growth-3 104 | 3T3 cytotox 41 | NIH3T3 tox 2 52
CCCC#Cc1ccc2c(c1)O[C@H](CN(C)C(=O)NCCC)[C@H](C)CN([C@H](C)CO)S2(=O)=O	none
C[C@@H]1CN([C@H](C)CO)C(=O)c2cc(NS(=O)(=O)c3ccc(Cl)cc3)ccc2O[C@H]1CN(C)Cc1ccc(C(F)(F)F)cc1	none
C[C@@H]1CN([C@@H](C)CO)C(=O)c2cc(NC(=O)Nc3cccc4ccccc34)ccc2O[C@@H](C)CCCCO[C@H]1CN(C)C(=O)C1CCCCC1	none
CC(C)NC(=O)Nc1ccc2c(c1)CC(=O)N([C@@H](C)CO)C[C@@H](C)[C@H](CN(C)S(=O)(=O)c1ccc(Cl)cc1)O2	none
CC(=O)N(C)C[C@@H]1Oc2cc(-c3ccc(C)cc3)ccc2S(=O)(=O)N([C@H](C)CO)C[C@H]1C	none
CS(=O)(=O)N1CC(=O)N2[C@H](CO)[C@@H](c3ccc(C#CC4CCCC4)cc3)[C@H]2C1	none (no result: T cruzi growth-1)
C[C@@H]1CCCCO[C@@H](CN(C)CC2CCCCC2)[C@@H](C)CN([C@@H](C)CO)C(=O)c2cc(NC(=O)Nc3ccccc3)ccc2O1	T cruzi growth-1 125 | T cruzi growth-2 104 | T cruzi growth-3 inactive | 3T3 cytotox inactive | NIH3T3 tox 2 103
C[C@@H]1CN([C@@H](C)CO)C(=O)c2cc(C#Cc3ccccc3F)cnc2O[C@H]1CN(C)S(C)(=O)=O	none (no result: C diff growth)
C[C@H]1CN([C@@H](C)CO)C(=O)c2cccc(NC(=O)Nc3cccc4ccccc34)c2O[C@H]1CN(C)C(=O)Nc1ccccc1	T cruzi growth-1 102 | T cruzi growth-2 inconclusive | T cruzi growth-3 inactive | 3T3 cytotox inactive | NIH3T3 tox 2 inactive
CCN(C[C@H]1[C@@H](c2ccc(-c3ccccc3F)cc2)[C@@H](CO)N1C(C)=O)C(C)=O	none (no result: T cruzi growth-1)
CCCC(=O)Nc1ccc2c(c1)C(=O)N(C)[C@H]1CC[C@@H](CC(=O)NCCN3CCCCC3)O[C@H]1CO2	T cruzi growth-1 99 | T cruzi growth-2 98 | T cruzi growth-3 inactive | 3T3 cytotox inactive | NIH3T3 tox 2 inactive
CCCC#Cc1cnc2c(c1)C(=O)N([C@H](C)CO)C[C@@H](C)[C@@H](CN(C)Cc1ccc(C(=O)O)cc1)O2	none
O=S(=O)(c1ccccc1)N1[C@H](CO)[C@H]2c3ccccc3NC[C@H]21	none
C[C@H]1CN([C@@H](C)CO)C(=O)c2cc(NC(=O)Nc3cccc4ccccc34)ccc2O[C@H]1CN(C)Cc1ccc2c(c1)OCO2	T cruzi growth-1 100 | T cruzi growth-2 inactive | T cruzi growth-3 inactive | 3T3 cytotox inactive | NIH3T3 tox 2 32
C[C@@H]1CCCCO[C@@H](CN(C)S(C)(=O)=O)[C@@H](C)CN([C@H](C)CO)C(=O)c2cc(NS(=O)(=O)c3cccs3)ccc2O1	none
CN1C(=O)c2cc(NC(=O)c3ccc(F)c(F)c3)ccc2OC[C@@H]2O[C@H](CC(=O)N[C@@H]3CCN(Cc4ccccc4)C3)CC[C@@H]21	T cruzi growth-1 108 | T cruzi growth-2 inconclusive | T cruzi growth-3 inactive | 3T3 cytotox inactive | NIH3T3 tox 2 54
O=C(NC1CCCC1)N1CCCCN2[C@H](C1)[C@@H](c1ccc(/C=C/c3ccccc3)cc1)[C@@H]2CO	none
C[C@@H]1CN([C@@H](C)CO)C(=O)c2cc(NC(=O)Nc3ccc4c(c3)OCO4)ccc2O[C@@H](C)CCCCO[C@@H]1CN(C)S(=O)(=O)c1ccc(F)cc1	none
O=C(Nc1ccc2c(c1)[C@H]1C[C@H](CC(=O)N3CCOCC3)O[C@@H](CO)[C@H]1O2)C1CCC1	none
O=C(CN1CCOCC1)N1CCCCN2[C@H](CO)[C@H](c3ccc(/C=C/c4ccccc4)cc3)[C@@H]2C1	T cruzi growth-1 106 | T cruzi growth-2 108 | T cruzi growth-3 inactive | 3T3 cytotox 40 | NIH3T3 tox 2 41
C[C@H]1CN([C@@H](C)CO)S(=O)(=O)c2ccc(C#CC3CC3)cc2O[C@@H]1CN(C)Cc1ccccn1	T cruzi growth-1 109 | T cruzi growth-2 inactive | T cruzi growth-3 inactive | 3T3 cytotox inactive | NIH3T3 tox 2 80
